Test results reported in PubChem BioAssay (Tox21).
Values without a mark were called inactive. Results filed as inconclusive are left out. Where a call stands in place of a potency, no number is given. Activity calls are given as the source filed them. Unless noted, the call rests on the fitted dose curve.

Assays:
[1] = Nuclear factor erythroid 2-related factor 2/antioxidant responsive element (Nrf2/ARE) small molecule agonists: qHTS cell viability counter screen in human keratinocytes (AID 1919968; active means well fitted curve in the direction sought with a large enough effect in the repeat runs; an effect the other way counts as inactive or inconclusive; further: nearly all actives have a fitted effect of over 55% in size; further: potency means the concentration at half of the fitted maximal effect)
Summary of the method: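 Cells of the KeratinoSens line were plated at 1,500 per well and left for 5 h before compound transfer from DMSO stocks. After a 23 h incubation (37 C, 5% CO2), CellTiter-Fluor was added. Signal was taken as fluorescence intensity 1 h later.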

[2] = Nuclear factor erythroid 2-related factor 2/antioxidant responsive element (Nrf2/ARE) small molecule agonists: luciferase reporter gene qHTS assay in human keratinocytes (AID 1919969); further: nearly all actives have a fitted effect of over 35% in size; further: potency means the concentration at half of the fitted maximal effect
[3] = biological target: Gonadotropin-releasing hormone receptor (Homo sapiens) (UniProt P30968); experiment: Human gonadotropin-releasing hormone receptor (GnRHR) small molecule agonists, calcium flux assay in GnRHR-HEK293 cells (AID 1920063); further: nearly all actives have a fitted effect of over 35% in size
Summary of the method: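 Compounds dissolved in DMSO are pin-transferred onto dye-loaded GnRHR-HEK293 cells, which were seeded 18 h before at 37 C/5% CO2. Calcium signal is read as fluorescence intensity at 1 s intervals for 3 min.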

[4] = biological target: KiSS-1 receptor (Homo sapiens) (UniProt Q969F8); experiment: Human kisspeptin (KISS1R) small molecule agonists, calcium flux assay in KISS1R-HEK293 cells (AID 1920064; active means well fitted curve in the direction sought with a large enough effect in the repeat runs; an effect the other way counts as inactive or inconclusive)
Summary of the method: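 Cell line: HEK293, stable human KISS1R. Dye loading 1 h at 37 C after 18 h culture. Read: kinetic fluorescence, 480/540 nm, 3 min at 1 s intervals.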

[5] = G protein-coupled receptor (GPCR) small molecule agonists, calcium flux assay: HEK293 wild type cell line counter screen (AID 1920065)
Summary of the method: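 Tox21 10K compounds, 15 concentrations each in triplicate, pin-transferred in DMSO onto dye-loaded cells; kinetic read at 480/540 nm for 3 min, 1 s intervals.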

[6] = p53 small molecule agonists, cell-based qHTS assay with human liver microsomes (AID 1963577);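 further: p53 response element beta-lactamase reporter cells with liver microsomes plus NADPH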
Summary of the method: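 Steps: plate p53RE-bla cells, incubate 5 h at 37 C; add compound in DMSO; add microsomes (0.5 mg/mL final) and NADPH (0.5 mg/mL final); incubate 16 h at 37 C; add LiveBLAzer, 2 h RT; read fluorescence.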

[7] = p53 small molecule agonists, cell-based qHTS assay with rat liver microsomes (AID 1963578)
Summary of the method: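 Metabolic activation is supplied by rat liver microsomes with NADPH (each 0.5 mg/mL final). p53RE-bla cells incubate with compound 16 h at 37 C; reporter activity is measured by LiveBLAzer fluorescence.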

[8] = p53 small molecule agonists, cell-based qHTS assay with human liver microsomes: qHTS cell viability counter screen (AID 1963579); further: nearly all actives have a fitted effect of over 45% in size; further: potency means the concentration at half of the fitted maximal effect
Summary of the method: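 After the 460/530 nm beta-lactamase read, CellTiter-Glo was added to the same wells and luminescence measured after 30 min at room temperature, giving viability of p53RE-bla cells treated 16 h with compounds plus microsomes and NADPH.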

[9] = p53 small molecule agonists, cell-based qHTS assay with rat liver microsomes: qHTS cell viability counter screen (AID 1963580); further: nearly all actives have a fitted effect of over 45% in size; further: potency means the concentration at half of the fitted maximal effect
Summary of the method: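 Cytotoxicity counter screen: intracellular ATP read by CellTiter-Glo luminescence in the p53 reporter wells. HCT-116 p53RE-bla cells were treated for 16 h at 37 C alongside rat liver microsomes and NADPH, each 0.5 mg/mL final.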

[10] = p53 small molecule agonists, cell-based qHTS assay: qHTS cell viability counter screen (AID 1963581); further: nearly all actives have a fitted effect of over 45% in size; further: potency means the concentration at half of the fitted maximal effect
Summary of the method: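 ATP content measured by luminescence in HCT-116 p53RE-bla cells treated 16 h at 37 C, same wells as the reporter screen.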

[11] = biological target: 5-hydroxytryptamine receptor 2A (Homo sapiens) (UniProt P28223); experiment: 5-hydroxytryptamine receptor 2A (HTR2A) small molecule antagonists, cell-based qHTS assay (AID 1963586); further: nearly all actives have a fitted effect of over 45% in size; further: potency means the concentration at half of the fitted maximal effect
Summary of the method: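 CHO cells stably expressing human HTR2A were plated for 18 h at 37 C, then loaded with calcium dye for 1 h. Compounds were preincubated 5 min at room temperature before DOI (4 nM solution) was added. Kinetic fluorescence was read for 3 min.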

[12] = biological target: 5-hydroxytryptamine receptor 2A (Homo sapiens) (UniProt P28223); experiment: 5-hydroxytryptamine receptor 2A (HTR2A) small molecule agonists, cell-based qHTS assay (AID 1963587); further: nearly all actives have a fitted effect of over 30% in size
Summary of the method: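 Kinetic calcium-flux fluorescence (2 min, 1 sec intervals) after compound addition in agonist mode. HTR2A-CHO cells were cultured 18 h, then dye-loaded 1 h at 37 C.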

[13] = biological target: Muscarinic acetylcholine receptor M1 (Homo sapiens) (UniProt P11229); experiment: Cholinergic receptor muscarinic 1 (CHRM1) small molecule agonists, cell-based qHTS assay (AID 1963589); further: nearly all actives have a fitted effect of over 35% in size
Summary of the method: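 Homogeneous fluorescence calcium flux, agonist mode. Human M1-expressing CHO cells; compound dosed at 15 concentrations, three independent runs; signal sampled every 1 sec.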

[14] = biological target: D(2) dopamine receptor (Homo sapiens) (UniProt P14416); experiment: Dopamine D2 receptor (DRD2) small molecule agonists, cell-based qHTS assay (AID 1963594); further: nearly all actives have a fitted effect of over 35% in size
Summary of the method: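 cAMP accumulation in DRD2-HEK293 cells measured by HTRF after 1 h detection; compounds added 10 min before NKH477 (200nM […]) forskolin-analogue stimulation, 30 min at room temperature, with Ro20-1724 present at 0.1 mM final.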

[15] = biological target: D(2) dopamine receptor (Homo sapiens) (UniProt P14416); experiment: Dopamine D2 receptor (DRD2) small molecule antagonists, cell-based qHTS assay (AID 1963595; active means well fitted inhibition curve with a large enough effect in the signal ratio in the repeat runs, with a control signal flat; the % refers to the signal ratio; further: potency means the concentration at half of the fitted maximal effect)
Summary of the method: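 Antagonist mode in DRD2-HEK293 cells: after compound addition with 0.1 mM Ro20-1724, cells received quinpirole (12 nM) and NKH477 (200 nM) for 30 min at room temperature; HTRF cAMP read after 1 h detection.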

[16] = biological target: Muscarinic acetylcholine receptor M1 (Homo sapiens) (UniProt P11229); experiment: Cholinergic receptor muscarinic 1 (CHRM1) small molecule antagonists, cell-based qHTS assay (AID 1963588); further: nearly all actives have a fitted effect of over 40% in size
Summary of the method: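 Compounds were tested at 15 concentrations in three independent runs. Dye-loaded CHRM1-CHO cells were exposed 5 min at room temperature before stimulation by acetylcholine added at 50nM. Intracellular calcium was read kinetically on FDSS for 3 min.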

[17] = biological target: Beta-2 adrenergic receptor (Homo sapiens) (UniProt P07550); experiment: Adrenergic beta2 receptor (ADRB2) small molecule antagonists, cell-based qHTS assay (AID 1963592); further: series mostly up to about 92 µM; nearly all actives have a fitted effect of over 50% in size
Summary of the method: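 Assay format: CHO-ADRB2 cells, 18-20hr seeding at 37C/5% CO2, then compound plus 1nM isoproterenol agonist mix for 0.5hr RT. Homogeneous time-resolved fluorescence cAMP detection after 1hr, expressed as 665/615 nm ratio.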

[18] = cAMP Responsive Elements (CRE) small molecule agonists, cell-based qHTS assay (AID 1963590)
Summary of the method: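 HEK 293T cells stably bearing CRE-bla were plated at 2,000 cells per well and rested 18 h. Compounds, positive controls or DMSO were added for 3 h at 37 C. LiveBLAzer B/G substrate was then loaded for 2 h at room temperature.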

[19] = cAMP Responsive Elements (CRE) small molecule antagonists, cell-based qHTS assay (AID 1963591; active means well fitted inhibition curve with a large enough effect in the signal ratio in the repeat runs, not every such curve was filed as active; the % refers to the signal ratio)
Summary of the method: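 First, CRE-bla HEK293T cells settled 18 h at 37 C. Next, compound and 0.25 uM final NKH477 were applied for 3 h. Last, LiveBLAzer B/G substrate was loaded for 2 h at room temperature.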

Gonadotropin-releasing hormone receptor (Homo sapiens), sequence (P30968 whole entry, looked up): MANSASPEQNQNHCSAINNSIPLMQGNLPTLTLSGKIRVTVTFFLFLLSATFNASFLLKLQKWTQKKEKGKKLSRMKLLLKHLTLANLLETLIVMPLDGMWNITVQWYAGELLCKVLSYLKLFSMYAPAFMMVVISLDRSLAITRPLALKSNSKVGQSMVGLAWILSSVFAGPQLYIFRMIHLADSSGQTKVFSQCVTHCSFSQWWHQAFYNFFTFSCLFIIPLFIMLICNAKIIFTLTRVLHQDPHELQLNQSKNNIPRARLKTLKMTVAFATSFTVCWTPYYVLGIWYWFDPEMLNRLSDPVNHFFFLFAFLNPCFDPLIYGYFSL
KiSS-1 receptor (Homo sapiens), sequence (Q969F8 whole entry, looked up): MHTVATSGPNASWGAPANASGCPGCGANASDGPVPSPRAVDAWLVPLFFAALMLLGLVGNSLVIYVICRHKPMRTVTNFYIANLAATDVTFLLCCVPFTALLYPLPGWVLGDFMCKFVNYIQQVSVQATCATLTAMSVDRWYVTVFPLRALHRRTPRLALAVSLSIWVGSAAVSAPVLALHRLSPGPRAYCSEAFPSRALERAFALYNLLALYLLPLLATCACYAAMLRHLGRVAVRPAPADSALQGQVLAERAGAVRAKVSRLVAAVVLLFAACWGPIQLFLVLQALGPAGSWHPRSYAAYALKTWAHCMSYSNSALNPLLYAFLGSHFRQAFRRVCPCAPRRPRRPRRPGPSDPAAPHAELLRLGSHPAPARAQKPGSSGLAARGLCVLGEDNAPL
D(2) dopamine receptor (Homo sapiens), sequence (P14416 whole entry, looked up): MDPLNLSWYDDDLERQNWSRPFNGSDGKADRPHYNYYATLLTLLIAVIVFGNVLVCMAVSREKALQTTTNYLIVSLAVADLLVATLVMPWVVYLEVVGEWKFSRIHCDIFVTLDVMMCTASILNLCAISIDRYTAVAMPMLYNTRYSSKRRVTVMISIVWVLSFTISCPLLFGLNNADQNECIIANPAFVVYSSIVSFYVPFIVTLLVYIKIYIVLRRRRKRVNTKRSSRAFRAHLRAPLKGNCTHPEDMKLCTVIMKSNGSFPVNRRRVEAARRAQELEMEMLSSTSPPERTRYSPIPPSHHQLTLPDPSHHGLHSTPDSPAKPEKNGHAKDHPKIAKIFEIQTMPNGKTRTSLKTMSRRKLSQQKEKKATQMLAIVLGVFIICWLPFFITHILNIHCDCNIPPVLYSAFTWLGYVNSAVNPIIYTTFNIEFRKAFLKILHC
5-hydroxytryptamine receptor 2A (Homo sapiens), sequence (P28223 whole entry, looked up): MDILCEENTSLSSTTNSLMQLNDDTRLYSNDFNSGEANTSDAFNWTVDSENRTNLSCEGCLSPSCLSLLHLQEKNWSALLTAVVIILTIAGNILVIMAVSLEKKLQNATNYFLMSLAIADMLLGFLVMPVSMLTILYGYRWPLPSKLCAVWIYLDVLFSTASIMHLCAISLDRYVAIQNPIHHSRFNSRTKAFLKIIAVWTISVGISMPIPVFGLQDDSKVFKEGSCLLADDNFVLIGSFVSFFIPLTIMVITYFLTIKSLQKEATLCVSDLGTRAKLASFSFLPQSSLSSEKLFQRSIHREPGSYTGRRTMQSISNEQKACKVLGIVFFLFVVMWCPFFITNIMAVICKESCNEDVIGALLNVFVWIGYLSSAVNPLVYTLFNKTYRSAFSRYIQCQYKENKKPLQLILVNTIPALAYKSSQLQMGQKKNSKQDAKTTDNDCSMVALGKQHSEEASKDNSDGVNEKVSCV
Beta-2 adrenergic receptor (Homo sapiens), sequence (P07550 whole entry, looked up): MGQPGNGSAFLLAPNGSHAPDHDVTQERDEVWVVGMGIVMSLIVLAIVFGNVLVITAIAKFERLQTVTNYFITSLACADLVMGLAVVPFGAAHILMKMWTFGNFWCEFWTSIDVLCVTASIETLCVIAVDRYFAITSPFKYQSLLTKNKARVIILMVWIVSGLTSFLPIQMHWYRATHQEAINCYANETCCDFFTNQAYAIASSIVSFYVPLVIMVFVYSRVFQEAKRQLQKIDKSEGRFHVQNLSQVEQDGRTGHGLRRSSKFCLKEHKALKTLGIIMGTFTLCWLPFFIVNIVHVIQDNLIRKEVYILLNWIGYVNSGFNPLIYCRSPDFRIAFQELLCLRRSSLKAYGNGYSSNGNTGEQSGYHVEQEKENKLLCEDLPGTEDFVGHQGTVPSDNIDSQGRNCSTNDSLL
Muscarinic acetylcholine receptor M1 (Homo sapiens), sequence (P11229 whole entry, looked up): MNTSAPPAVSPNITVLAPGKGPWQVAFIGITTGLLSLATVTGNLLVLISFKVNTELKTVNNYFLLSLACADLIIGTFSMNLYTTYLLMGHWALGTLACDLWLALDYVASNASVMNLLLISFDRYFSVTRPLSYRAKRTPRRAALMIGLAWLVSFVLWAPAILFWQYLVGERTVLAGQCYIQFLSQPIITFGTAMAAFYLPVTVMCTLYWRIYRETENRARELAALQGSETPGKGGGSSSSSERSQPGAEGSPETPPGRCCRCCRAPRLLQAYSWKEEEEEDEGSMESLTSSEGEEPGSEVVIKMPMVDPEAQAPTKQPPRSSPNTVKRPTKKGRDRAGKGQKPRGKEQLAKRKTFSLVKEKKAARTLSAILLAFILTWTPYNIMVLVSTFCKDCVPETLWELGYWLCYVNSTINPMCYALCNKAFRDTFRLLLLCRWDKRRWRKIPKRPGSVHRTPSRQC

Compound	Potency [1]	Potency [2]	Potency [3]	outcome [4]	outcome [5]	Potency [6]	Potency [7]	Potency [8]	Potency [9]	Potency [10]	Potency [11]	Potency [12]	Potency [13]	Potency [14]	Potency [15]	Potency [16]	Potency [17]	Potency [18]	Potency [19]
C=CC(=O)OCC(CO)(COCC(COC(=O)C=C)(COC(=O)C=C)COC(=O)C=C)COC(=O)C=C	4.28 µM (active)	2.4 µM (active)	inactive	inactive	inactive	inactive	inactive	3.2 µM (active)	35.9 µM (active)	14.3 µM (active)	inactive	inactive	inactive	inactive	27 µM (active)				
CCOC(=O)N1CCC(Nc2ccc(Cl)cc2N)CC1	inactive	inactive	inactive	inactive	inactive	inactive	inactive	inactive	inactive	inactive	inactive	inactive	inactive	inactive	inactive	inactive	inactive		
O=C(c1ccc(O)cc1)c1ccc(Cl)cc1	inactive	inactive	inactive	inactive	inactive	inactive	inactive	inactive	inactive	inactive	inactive	inactive		inactive	inactive	inactive	inactive		
CC(c1cc(C(C)(C)C)cc(C(C)(C)C)c1O)c1cc(C(C)(C)C)cc(C(C)(C)C)c1O	inactive	inactive	inactive	inactive	inactive	inactive	inactive	inactive	inactive	inactive	inactive	inactive	inactive	inactive	inactive		inactive	inactive	inactive
Nc1ccc(Oc2cccc(Oc3ccc(N)cc3)c2)cc1	inactive	inactive	inactive	inactive	inactive	inactive	inactive	inactive	inactive	inactive	0.84 µM (active)		inactive	inactive		inactive	inactive	inactive	inactive
CC1=NC(C)OC1C (configuration not stated)	inactive	61.1 µM (active)	inactive	inactive	inactive	inactive	inactive	inactive	inactive	inactive	inactive	inactive	inactive	inactive	inactive				
CC(C)=CCC/C(C)=C/CC/C(C)=C/CO	inactive	68.6 µM (active)	inactive	inactive	inactive	inactive	inactive	inactive	inactive	inactive	inactive	inactive	inactive	inactive	inactive		inactive	inactive	
c1cc2c3c(c1)ccc1cccc(c13)C2	inactive	inactive	inactive	inactive	inactive	inactive	inactive	inactive	inactive	inactive	inactive	inactive	inactive	inactive	inactive	inactive	inactive		
